The source of these data is PubChem BioAssay (Tox21).

Results filed as inconclusive are left out. Calls of active or inactive are those of the source. Calls come from the whole dose curve.

This assay in a line: qHTS assay to identify small molecule agonists or antagonists of the thyroid stimulating hormone receptor (TSHR) signaling pathway - wild type cell line counter screen (AID 1259384). To be noted: HEK293 wild type, cAMP HTRF counter-screen; series mostly up to 92.4 µM. An excerpt:
U.S. Tox21 Program National Center for Advancing Translational Sciences [NCATS] NIH Chemical Genomics Center [NCGC] U.S. Environmental Protection Agency [EPA] National Institutes of Environmental Health Sciences [NIEHS] National Toxicology Program [NTP] U.S. Food and Drug Administration [FDA] Tox21 Assay Overview: TSHR is the receptor for thyrotropin (thyroid stimulating hormone or TSH), a member of the glycoprotein hormone family. TSH is released by the anterior pituitary gland and is the main regulator of thyroid gland growth and development. Upon binding circulating thyrotropin, a G-protein signal cascade activates adenylyl cyclase and […] cAMP concentration is increased. cAMP is a key second messenger involved extensively in cellular signal transduction pathways associated with the majority of G-protein coupled receptors (GPCRs). The activation of these GPCRs by neurotransmitters, lipids, nucleotides, peptides and hormones results in the activation or the inhibition of plasma membrane-bound adenylate cyclase through heterotrimeric G-proteins. A cell-based TSHR-Hek293 assay can be used to identify TSHR agonists. To eliminate the false positive compounds identified from screening a cell-based TSHR-Hek293 cell line, cAMP assay in a wild type Hek293 cells was used as a counter screening.
Tox21 Assay Protocol Summary: Hek293 cells (wild type) were dispensed at 800 cells/4 uL/well in 1536-well white plates using a Multidrop dispenser. After the assay plates were incubated at a 37 C/5% CO2 incubator for 18 hrs, 23 nL of compounds dissolved in DMSO, positive controls or DMSO only was transferred to the assay plate by a pin tool, followed by 1 ul medium containing Ro20-1724. After 30 min of incubation at room temperature, 2.5 ul/well of cAMP-d2 and 2.5 ul/well of anti-cAMP-cryptate were added respectively into the assay plates using a Flying Reagent Dispenser. The plates were incubated at room temperature for 1 hr. The fluorescence intensity in the plates was measured using an Envision plate reader. Each test compound was measured at 15 concentrations and in triplicates.
(In qHTS, concentration-response curves come from the screen itself.)
With `CCOC(=O)CC(O)(CC(=O)OCC)C(=O)OCC`, the compound was called inactive.
In the case of `CCN(CCCCOC(=O)c1ccc(OC)c(OC)c1)C(C)Cc1ccc(OC)cc1` (stereo not given) it was “inactive”.
As for `OCCc1ccncc1`, the result was inactive.
In the case of `CC(C)CCCCCCCOC(=O)c1ccc(C(=O)OCCCCCCCC(C)C)c(C(=O)OCCCCCCCC(C)C)c1` it was “inactive”.
In the case of `CCCCCCOC(=O)c1ccccc1` it was “inactive”; in that of `CC(=O)S[C@H](C(=O)N[C@H]1Cc2ccccc2[C@H]2CCC[C@@H](C(=O)O)N2C1=O)C(C)C`, “inactive”.
With `CC(C)Oc1ccccc1O`, the outcome was inactive.
On to `O=c1[nH][nH]c2ccccc12`, for which the result was inactive.
In the case of `O=C(Nc1ccccc1)c1cc([N+](=O)[O-])ccc1Cl` it was “inactive”.
In the case of `CC(CN=Cc1ccccc1O)N=Cc1ccccc1O` (stereo not given) it was “inactive”; in that of `OCC(O)c1ccccc1` (stereo not given), “inactive”.
In the case of `COC(=O)c1cc(Cl)ccc1[N+](=O)[O-]` it was “inactive”; in that of `CCCCCCCCCCCCN1CCOCC1`, “inactive”.
Take `CCC1=C(C)CN(C(=O)NCCc2ccc(S(=O)(=O)NC(=O)NC3CCC(C)CC3)cc2)C1=O` (stereo not given): the outcome was inactive.
Regarding `CC1(C)C(=O)NC(=O)N1CO`, the result was inactive.
For `O=C(NC1CCN(CCc2c[nH]c3ccccc23)CC1)c1ccccc1`, the result was inactive.
In the case of `CCCCCCCCC(=O)OCC(C)OC(=O)CCCCCCCC` (stereo not given) it was “inactive”; in that of `CCCCCCCCNC`, “inactive”.
In the case of `OCCCO` it was “inactive”; in that of `COc1ccnc2c1CCCCC2S(=O)c1nc2ccccc2[nH]1` (stereo not given), “inactive”.
In the case of `Oc1ccc(Oc2ccccc2)cc1` it was “inactive”.
Take `Cc1ccc2ccccc2c1[N+](=O)[O-]`: the outcome was inactive.
`Nc1ncnc2c1ncn2[C@@H]1O[C@H](CO)[C@@H](O)[C@H]1O`: the call was inactive.
In the case of `COc1cccc([C@H](O)C2CCN(CCc3ccc(F)cc3)CC2)c1OC` it was “inactive”; in that of `Nc1cccc2c(=O)[nH][nH]c(=O)c12`, “inactive”; in that of `COc1ccc(/C=C/S(=O)(=O)NC(=O)c2ccc(C)cc2Cl)cc1`, “inactive”.
With `CC(C)(C(=O)O)c1ccc(C(O)CCCN2CCC(C(O)(c3ccccc3)c3ccccc3)CC2)cc1` (stereo not given), the result was inactive.
As for `CC(=O)Nc1ccn(C2COC(COC(=O)c3ccccc3)O2)c(=O)n1` (stereo not given), the compound was called inactive.
In the case of `Cc1nc2sccn2c(=O)c1CCN1CCC(=C(c2ccc(F)cc2)c2ccc(F)cc2)CC1` it was “inactive”.
In the case of `O=C(O)c1ccncc1` it was “inactive”.
In the case of `CCOc1ccc2c(c1)C(C)CC(C)(C)N2` (stereo not given) it was “inactive”; in that of `COc1ccc(CN(CCN(C)C)c2ncccn2)cc1`, “inactive”; in that of `S=c1[nH][nH]c(=S)s1`, “inactive”.
With `O=C(N[C@@H](Cc1ccccc1)[C@@H](O)C(=O)N1C[C@@H](O)[C@@H](O)C1)c1cc2cc(Cl)ccc2[nH]1`, the compound was called inactive.
In the case of `CCCCCCCCCCCC(=O)OCC` it was “inactive”; in that of `C[C@H]1C[C@H]2[C@@H]3CCC4=CC(=O)C=C[C@]4(C)[C@@]3(F)[C@@H](O)C[C@]2(C)[C@@]1(O)C(=O)COP(=O)(O)O`, “inactive”.
In the case of `CCOc1cc(OCC)c(C(C)=O)cc1OCC` it was “inactive”.
In the case of `CCCOC(C)=O` it was “inactive”; in that of `CC(C)(C)c1cc(C=O)cc(C(C)(C)C)c1O`, “inactive”.
For `CC(C)(C)c1ccc(CCC=O)cc1`, the call was inactive.
